For 40 sequences, sensor-assay potency score (higher = more potent) results are on record in the OligoGym collection.
Also: reference of the scale not given here.

The target in one assay is KIF25. The experiment in a line: pooled miR-30 sensor sort-seq; sequence = guide strand. The conditions noted are these: shRNA.
TATAGCTCTTTCCGCTGCCCGT gave a sensor-assay potency score (higher = more potent) of -1.1.

With TTATTGTAAACTTCCACTATGG, the sensor-assay potency score (higher = more potent) is -0.569.

In turn, ATTATTGTAAACTTCCACTATG gave a sensor-assay potency score (higher = more potent) of -0.786.

As for TTGTAAACTTCCACTATGGAGA, the sensor-assay potency score (higher = more potent) is -0.609.

Sequence TAACACAAACATTGTACCCATC registered a sensor-assay potency score (higher = more potent) of -0.837.

Take AGAATCACCAGTAACTTCGCAT: the sensor-assay potency score (higher = more potent) is -0.565.

On to TAACTTCGCATCGCCTCCGAGG, for which the sensor-assay potency score (higher = more potent) is -1.63.

ACAAACATTGTACCCATCCAAG: the sensor-assay potency score (higher = more potent) was -1.74.

TAATTCCTAAGTCACTCTGTGG showed a sensor-assay potency score (higher = more potent) of -1.49.

The sequence AACCTCTGTCCGTCCATCCTTG gave a sensor-assay potency score (higher = more potent) of -0.841.

A further assay addresses KIF26A. Described as above. To be noted: shRNA.
Take TAGCTTGTCGAGAAGCAGGGCA: the sensor-assay potency score (higher = more potent) was -0.503.

TACTGGTAGACGTGCAGCGTGA: the sensor-assay potency score (higher = more potent) is -1.25.

The sequence TCAAACTCATCATTGATGCTGC came in with a sensor-assay potency score (higher = more potent) of 0.23.

Turning to TCATCGATCTCGTACACCTTGA, the sensor-assay potency score (higher = more potent) is -0.779.

As for TGTGCTGCTTCTACCTTGCTGG, the sensor-assay potency score (higher = more potent) was -0.279.

The sequence ATCTCGTACACCTTGATCTCGA registered a sensor-assay potency score (higher = more potent) of -0.604.

TACACCTTGATCTCGAACGGCT showed a sensor-assay potency score (higher = more potent) of -0.449.

As to TCGAAGGCAAACATCTTGGGAA, the sensor-assay potency score (higher = more potent) was determined as 0.12.

Turning to TTGAGCTCCACCAGCTTCGTGT, the sensor-assay potency score (higher = more potent) is -0.457.

Consider TCGCTTGAGCTCCACCAGCTTC, for which the sensor-assay potency score (higher = more potent) is -1.81.

Take TTGTCCTTGGTCTTGGAGGCGG: the sensor-assay potency score (higher = more potent) was -1.26.

TTCTTGGGGGACTTGAGGCTGC gave a sensor-assay potency score (higher = more potent) of -0.669.

Another assay deals with KIF2C. Described as above. To be noted: shRNA.
For TTTGTCTGCTAGCCTGCTCTTC, the sensor-assay potency score (higher = more potent) was -1.15.

Take TTCTGTTTCCATTTGAATCAAC: the sensor-assay potency score (higher = more potent) is -0.604.

TGAACCTGTAGACAACTTCATT returned a sensor-assay potency score (higher = more potent) of -1.25.

The sequence TTGGAGTTGACGGATCTCCGTT showed a sensor-assay potency score (higher = more potent) of -0.171.

On to TTGCTGTATGATCTCCTTGAGC, for which the sensor-assay potency score (higher = more potent) was -1.21.

Turning to TAACACAGACACATATTCTGTG, the sensor-assay potency score (higher = more potent) turned out to be 0.393.

Take TTCAAAGATTGTCTGTACCAGT: the sensor-assay potency score (higher = more potent) was -0.672.

As to TTGCTCTTCCATCTCCTCGCTG, the sensor-assay potency score (higher = more potent) was -0.535.

For TATGTGTCTTGCCACTTCCTGT, the sensor-assay potency score (higher = more potent) is -0.789.

TTTCTTGGCCAATTCTTGCTTA: the sensor-assay potency score (higher = more potent) worked out at 0.0812.

With TTCTCCAAGTTCACAGTCCTTA, the sensor-assay potency score (higher = more potent) is -0.384.

A further assay concerns the target KIR2DL5B. The assay is described as above. The conditions noted are these: shRNA.
In turn, TTTTGTTGTAGAGCTCAGGGAC came in with a sensor-assay potency score (higher = more potent) of 0.231.

With TTGAAGAGTTTCCTGTGACAGA, the sensor-assay potency score (higher = more potent) is -0.517.

On to TATCTGTTGGAGGTGCCTTGGG, for which the sensor-assay potency score (higher = more potent) was -0.788.

The sequence TTTGTCTGTGTGAAAACGCAGT displayed a sensor-assay potency score (higher = more potent) of -0.271.

The sequence TTGATCATCAGAGTCCTCCCTG yielded a sensor-assay potency score (higher = more potent) of 0.731.

Take TACATGTCAAATGAGCTCCTGG: the sensor-assay potency score (higher = more potent) was -0.149.

As for ACAAGCAGTGGGTCACTCGGGT, the sensor-assay potency score (higher = more potent) was -0.672.
